This is an account of results in ChEMBL document CHEMBL1157539, “Thousands of chemical starting points for antimalarial lead identification” (Nature, 2010).

SMILES strings stand for the structures.

Holding throughout (assay type): functional
Experiment [1] concerns Plasmodium falciparum. The experiment is described as follows: GSK_TCMDC: Inhibition of Plasmodium falciparum 3D7 in whole red blood cells, using parasite LDH activity as an index of growth. Test compounds present at 2uM.
Experiment [2] concerns Plasmodium falciparum. The experiment is described as follows: GSK_TCMDC: Inhibition of Plasmodium falciparum Dd2 in whole red blood cells, using parasite LDH activity as an index of growth. Test compounds present at 2uM.
In a further experiment the test system is HepG2. As to the kind of experiment: GSK_TCMDC: Percent inhibition of human HepG2 cell line. Test compounds present at 10uM.

As usually defined, the Inhibition is the change of the read-out against control, counted positive when it falls. Higher therefore signals strong suppression. Turning to `O=c1c(NCCCN(Cc2ccc(F)cc2)c2ccccn2)c(NCc2cccnc2)c1=O`, the Inhibition in the experiment on Plasmodium falciparum [1] came to 100%; with Plasmodium falciparum [2] it was 92%; with HepG2 it was 0%.

In the case of `CN(C)c1ccc(-c2nnc(Sc3ccc(C#N)c([N+](=O)[O-])c3)n2Cc2ccco2)cc1`, the Inhibition in the experiment with Plasmodium falciparum [1] is 95%; in the experiment on Plasmodium falciparum [2] it was 79%; in the experiment with HepG2 it was 3%.

Turning to `CN(C)CCCNc1ncnc2c1[nH]c1ccc(Br)cc12`, the Inhibition in the experiment with Plasmodium falciparum [1] stood at 100%; in the experiment with Plasmodium falciparum [2] it was 19%; in the experiment on HepG2 it was 3%.

Consider `Cc1cc(N[C@@H](Cc2ccccc2)C(=O)NCCCOC(C)C)nc(NCC2CCCCC2)n1.O=C(O)C(F)(F)F`, for which the Inhibition was 94% in the experiment with Plasmodium falciparum [1], 25% in the experiment with Plasmodium falciparum [2] and 17% with HepG2.

With `COc1cc2nc(Nc3ccc4c(c3)OCCO4)nc(N)c2cc1OC.Cl`, the Inhibition is on record as 100% in the experiment with Plasmodium falciparum [1], 80% in the experiment with Plasmodium falciparum [2] and 13% in the experiment on HepG2.

In the case of `CN(C)CCN(C)C(=O)c1cc(-c2ccncc2)c(-c2ccc(Cl)c(O)c2)o1.Cl`, the Inhibition with Plasmodium falciparum [1] was 97%; in the experiment with Plasmodium falciparum [2] it was 34%; in the experiment with HepG2, 0%.

Consider `Cc1cc(N2CCCN(CC3CCCCC3)CC2)nc(Nc2ccc(Br)cc2)n1`, for which the Inhibition in the experiment on Plasmodium falciparum [1] was 95%; with Plasmodium falciparum [2], 54%; with HepG2, 24%.

Take `CCCCCCCN1CC[C@@H](CCCc2ccnc3ccc(OCCCCNC(N)=O)cc23)[C@@H](CC)C1.O=C(O)C(=O)O`: the Inhibition was found to be 93% in the experiment with Plasmodium falciparum [1], 18% in the experiment on Plasmodium falciparum [2] and 41% with HepG2.

Regarding `O=C(Nc1ccccc1)N(Cc1ccc(-c2cccc(CNC3CCCC3)c2)cc1)C1CCN(Cc2ccccc2)CC1.O=C(O)C(F)(F)F`, the values for the Inhibition in the experiment with Plasmodium falciparum [1], with Plasmodium falciparum [2] and in the experiment on HepG2 were 100%, 67% and 43%, respectively.

As for `Cc1cc(OCc2ccccc2)c(OCc2ccccc2)cc1C(O)CN(C)Cc1ccccc1.Cl` (stereo not given), the figures for the Inhibition in the experiment on Plasmodium falciparum [1], with Plasmodium falciparum [2] and in the experiment with HepG2 were 96%, 87% and 14%, respectively.
